High-throughput results deposited in PubChem by several laboratories.
Shn3 inh set2: Schnurri-3 reporter inhibition in Clone20 osteoblasts | Clone20 osteoblast Shn3 3'UTR firefly luciferase, 24 h | inhibition, % at 12.5 µM | 360,000 tested, 0.52% active | AID 588674;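 active means mean inhibition of at least 75% with every replicate also reaching 75%; inconclusive means mean inhibition at least 75% but some replicate below; inactive means mean inhibition below 75%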
PAX8 reporter: PAX8 transcriptional activity inhibition. RMG-I TPO-luciferase reporter, SteadyGlo, 24 h. inhibition, % at 12.6 µM. 360,000 tested, 1.2% active;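 active means mean replicate inhibition at least 60% with every replicate also reaching 60%; inconclusive means only one of the two criteria is met; inactive means mean below 60% and not all replicates reaching 60%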;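 further: luciferase light reporting Pax8 driven TPO promoter activity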
CSC inhib: blocks cancer stem cells; cancer stem cell-like cells viability, luminescence; inhibition, % at 7.5 µM; 300,000 tested, 1.1% active; AID 2717; in the data active means inhibition above about 75%; inconclusive means no clear call, values can overlap the other calls; tested in HMLE shEcad cells
Mdm2-MdmX inh: human Mdm2/MdmX binding inhibition | 330,000 tested, 3% active | inhibition, % at 8 µM | O15151+Q00987 | AID 485346 | SaOS-2 split-luciferase Mdm2/MdmX complementation, luminescence;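 active means inhibition of at least 50% at 8 µM in the primary screen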
Target sequence (O15151 whole entry, looked up): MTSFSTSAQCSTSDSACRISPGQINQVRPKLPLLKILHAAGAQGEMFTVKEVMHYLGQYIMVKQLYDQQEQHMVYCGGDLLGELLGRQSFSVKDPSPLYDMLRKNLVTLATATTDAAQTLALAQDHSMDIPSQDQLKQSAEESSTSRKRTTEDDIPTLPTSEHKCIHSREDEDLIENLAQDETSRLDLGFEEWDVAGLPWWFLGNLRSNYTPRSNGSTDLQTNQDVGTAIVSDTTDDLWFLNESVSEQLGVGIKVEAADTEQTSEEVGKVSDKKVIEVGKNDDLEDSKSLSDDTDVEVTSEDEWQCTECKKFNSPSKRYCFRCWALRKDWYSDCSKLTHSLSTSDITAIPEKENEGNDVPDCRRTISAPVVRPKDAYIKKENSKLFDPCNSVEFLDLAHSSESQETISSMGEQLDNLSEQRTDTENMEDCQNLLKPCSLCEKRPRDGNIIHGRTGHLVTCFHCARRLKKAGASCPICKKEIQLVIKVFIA
Target sequence (Q00987 whole entry, looked up): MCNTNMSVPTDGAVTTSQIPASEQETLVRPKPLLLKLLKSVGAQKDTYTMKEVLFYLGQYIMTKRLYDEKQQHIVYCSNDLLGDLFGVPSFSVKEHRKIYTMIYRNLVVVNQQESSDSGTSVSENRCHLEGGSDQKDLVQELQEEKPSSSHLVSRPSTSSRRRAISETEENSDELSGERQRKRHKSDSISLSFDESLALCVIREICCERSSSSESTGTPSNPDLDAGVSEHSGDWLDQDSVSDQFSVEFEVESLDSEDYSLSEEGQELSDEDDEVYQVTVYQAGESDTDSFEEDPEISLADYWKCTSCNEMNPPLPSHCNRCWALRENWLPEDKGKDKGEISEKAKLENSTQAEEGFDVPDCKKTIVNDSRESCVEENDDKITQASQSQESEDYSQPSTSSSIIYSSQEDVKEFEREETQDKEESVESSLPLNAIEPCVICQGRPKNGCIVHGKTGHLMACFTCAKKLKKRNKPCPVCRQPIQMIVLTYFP
Beta cell apopt: blocks beta cell apoptosis; INS-1E cytokine-induced death, ATP luminescence, 48 h; percent of positive-control rescue, neutral wells zero; 300,000 tested, 0.8% active; protection from apoptosis, % (concentration not given with the values);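 active means Every replicate reaches about 75%, or at least half do and their mean reaches it too, limit read from the data; inconclusive means At least half of replicates reach the limit but their mean does not; inactive means Under half of replicates reach the limit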;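 further: higher means more ATP so stronger rescue from cytokine killing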
Gli-Sufu block: antagonists of Gli-Sufu signaling; 340,000 tested, 0.74% active; inhibition, % at 5 µM; AID 588413; Sufu-KO-LIGHT fibroblasts, Gli luciferase reporter luminescence;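 active means inhibition above about 55%, limit read from the data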
Mdm2-MdmX conf: human Mdm2/MdmX binding inhibition, confirmed; shares compounds with Mdm2-MdmX inh; luminescent assay; inhibition, % at 8 µM; 10,000 tested, 55% active; AID 489028; in the data active means inhibition above about 40%
FLuc counter: inhibits full-length luciferase, flagging false Mdm2/MdmX hits. inhibition, % at 8 µM. shares compounds with Mdm2-MdmX inh. 6,200 tested, 77% active. SaOS-2 full-length luciferase counterscreen, luminescence;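 active means mean inhibition at 8 µM reaching about 37%, which flags the compound as non-specific, limit read from the data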;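 further: p53-null SaOS-2 cells with luciferase driven by a doxycycline-inducible promoter; compound on cells about two nights before reading with doxycycline added after day one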
Large screens that a line does not name were inactive (follow-up assays come after a bar, where shown). Shown are actives, neighbours in structure and some others; about 4% of the full set was active somewhere.

CCC(=O)Nc1cccc(C(=O)/C=C/c2ccc(F)cc2)c1	PAX8 reporter inconclusive, Mdm2-MdmX inh 89.0 | Mdm2-MdmX conf 47.9 | FLuc counter 44.8
Cc1ccc(C(C)C)c(OC/C(O)=C(\C#N)c2nc3ccccc3[nH]2)c1	Mdm2-MdmX inh 58.6 | Mdm2-MdmX conf inactive
COc1ccc(-c2c(C#Cc3ccsc3)c3cc(Br)ccc3n2C)cc1	none
COc1ccccc1N(C(=O)CCl)c1cn(C(C)=O)c2ccccc12	PAX8 reporter 114.3, Mdm2-MdmX inh 96.1 | Mdm2-MdmX conf 100.1 | FLuc counter 52.4
Cc1ccc2nc(SCC(=O)Nc3ccccc3N3CCOCC3)c(C#N)cc2c1	none (no result: PAX8 reporter)
CCN1CCN(CCNC(=O)c2ccc(/C=C3/Sc4ccccc4N(Cc4ccccc4C)C3=O)cc2)CC1	none (no result: CSC inhib, Mdm2-MdmX inh, Beta cell apopt)
CCn1c(=O)c(CCC(=O)N2CCN(c3ccccn3)CC2)c(C)c2c(C)nn(-c3cccc(C)c3)c21	Mdm2-MdmX inh 52.5 | Mdm2-MdmX conf inactive
O=C(Nc1c2ccccc2nc2ccccc12)C(Cl)(Cl)Cl	Mdm2-MdmX inh 62, Beta cell apopt inconclusive (no result: PAX8 reporter, CSC inhib) | Mdm2-MdmX conf 48 | FLuc counter inactive
CCCC(=O)Nc1ccc2c(c1)OC[C@@H](C)NC[C@H](C)[C@H](OC)CN(C)C2=O	none (no result: Shn3 inh set2, CSC inhib, Mdm2-MdmX inh, Beta cell apopt, Gli-Sufu block)
Cc1ccc(-c2csc3ncnc(N4CCN(Cc5ccccc5)CC4)c23)cc1	none
C/C(=N\NC(=O)C1(C)CC1(Br)Br)c1cccc(NC(=O)c2ccc(C)o2)c1 (stereo not drawn)	Mdm2-MdmX inh 61 (no result: Beta cell apopt) | Mdm2-MdmX conf inactive
CCN(CC)S(=O)(=O)c1ccc(OC)c(NC(=O)CC2CCCC2)c1	none
Cc1cc(OC(C)C)nc(NCc2ccccc2)n1	none (no result: PAX8 reporter)
O=C(/C=C/c1ccccc1)NC(NC(=S)Nc1cccc(O)c1)C(Cl)(Cl)Cl (stereo not drawn)	none
COc1cccc(S(=O)(=O)N[C@H]2CC[C@H](CCn3cc(-c4ccc(F)cc4)nn3)O[C@H]2CO)c1	none (no result: Shn3 inh set2, CSC inhib, Mdm2-MdmX inh, Beta cell apopt, Gli-Sufu block)
O=C1N=C2SCCN2/C1=C\c1ccc(Cl)cc1	Mdm2-MdmX inh 52.0 (no result: PAX8 reporter) | Mdm2-MdmX conf inactive
CCN1CCN(c2ccc(S(=O)(=O)N3CCCCC3)cc2NC(=O)c2ccccc2)CC1	none (no result: CSC inhib)
C/C(=N\NC(=O)COc1ccccc1-c1ccccc1)c1ccccn1	Shn3 inh set2 98, PAX8 reporter 81, Mdm2-MdmX inh 86, Beta cell apopt 81 | Mdm2-MdmX conf 72 | FLuc counter 51
Cc1ccc2nc(NNC(=O)c3ccc(S(=O)(=O)N4CCc5ccccc5C4)cc3)sc2c1	Shn3 inh set2 94, PAX8 reporter 90, CSC inhib 102, Mdm2-MdmX inh 74, Beta cell apopt 98 | Mdm2-MdmX conf 88 | FLuc counter 63
COc1cccc(Sc2ccccc2/C=N/NC(N)=O)c1	Mdm2-MdmX inh 53 | Mdm2-MdmX conf 67 | FLuc counter 58
C=CCCC(=O)Nc1nc(C)c(-c2csc(Nc3ccc(Cl)cc3Cl)n2)s1	Mdm2-MdmX inh 54 | Mdm2-MdmX conf inactive
C/C(=N\NC(=O)COc1ccccc1-c1ccccc1)c1cccnc1	none
COc1cccc(C(=O)Nc2ccc3c(c2)OC[C@@H](C)N(C)C[C@@H](C)[C@@H](OC)CN(C)C3=O)c1	none (no result: Shn3 inh set2, CSC inhib, Mdm2-MdmX inh, Beta cell apopt, Gli-Sufu block)
C[C@]12c3[nH]c4ccc(Cl)cc4c3CCN1C(=O)[C@@H](CC(=O)NCC13CC4CC(CC(C4)C1)C3)C[C@@H]2C(=O)N1CCCCC1	Mdm2-MdmX inh 74 (no result: CSC inhib, Beta cell apopt) | Mdm2-MdmX conf inactive
Cc1cccc(NC(=S)/N=C(\N)Nc2nc(C)c3ccc(C)cc3n2)c1	Mdm2-MdmX inh 59 (no result: PAX8 reporter) | Mdm2-MdmX conf inactive | FLuc counter 54
C[C@H]1CN([C@@H](C)CO)C(=O)c2cc(NC(=O)NC3CCCCC3)ccc2O[C@H]1CN(C)Cc1ccccc1	none (no result: Shn3 inh set2, CSC inhib, Mdm2-MdmX inh, Beta cell apopt, Gli-Sufu block)
C/C(=N\NC(=O)COc1ccccc1-c1ccccc1)c1ccc(O)cc1O	Shn3 inh set2 92, Mdm2-MdmX inh 64, Beta cell apopt 81 | Mdm2-MdmX conf 47 | FLuc counter 37
C=CCOc1c(/C=N\NC(N)=O)cccc1OC	none
Cc1nc(NC(=O)c2ccccc2)sc1Cc1ccc2c(c1)OCO2	none
CCN1C(=O)/C(=C/c2nc3ccccc3c(=O)n2-c2ccc(C)cc2)c2ccccc21	Mdm2-MdmX inh 83 | Mdm2-MdmX conf 62 | FLuc counter 86
CCCC(=O)Nc1ccc2c(c1)C(=O)N(C)[C@H]1CC[C@H](CC(=O)NCc3ccccc3Cl)O[C@H]1CO2	none (no result: Shn3 inh set2, CSC inhib, Mdm2-MdmX inh, Beta cell apopt, Gli-Sufu block)
Cc1ccccc1S(=O)(=O)NCC[C@H]1CC[C@@H](NC(=O)C2CCOCC2)[C@H](CO)O1	none (no result: Shn3 inh set2, CSC inhib, Mdm2-MdmX inh, Beta cell apopt, Gli-Sufu block)
CC(C)NC(=O)Nc1ccc2c(c1)C(=O)N([C@@H](C)CO)C[C@@H](C)[C@@H](CN(C)Cc1ccc(Oc3ccccc3)cc1)O2	none (no result: Shn3 inh set2, CSC inhib, Mdm2-MdmX inh, Beta cell apopt, Gli-Sufu block)
CCC(=O)N1C[C@H](C)[C@@H](OC)CN(C)C(=O)c2ccc(NC(=O)Nc3ccc(Cl)cc3)cc2OC[C@H]1C	none (no result: Shn3 inh set2, CSC inhib, Mdm2-MdmX inh, Beta cell apopt, Gli-Sufu block)
CC[C@@H]1CC=C[C@H]2[C@H]1C(=O)N(Cc1ccccc1)[C@H]2c1cc(C)ccc1F	Mdm2-MdmX inh 54 (no result: Shn3 inh set2, PAX8 reporter, CSC inhib, Beta cell apopt, Gli-Sufu block) | Mdm2-MdmX conf 42 | FLuc counter 49
COCC(=O)N1C[C@@H]2[C@H](c3ccccc31)[C@H](CO)N2C(=O)C1CCCC1	none (no result: Shn3 inh set2, CSC inhib, Mdm2-MdmX inh, Beta cell apopt, Gli-Sufu block)
CCN(c1ccccc1)S(=O)(=O)c1ccc(C(=O)NC2CCN(Cc3ccccc3)CC2)cc1	Mdm2-MdmX inh 54, Beta cell apopt 84 (no result: PAX8 reporter) | Mdm2-MdmX conf 55 | FLuc counter 57
FC(F)(F)c1nnc(-c2ccccc2)nc1Sc1ccc(Cl)cc1	Shn3 inh set2 92, CSC inhib 80, Mdm2-MdmX inh 86 (no result: PAX8 reporter) | Mdm2-MdmX conf inactive | FLuc counter inactive
COc1ccc(-n2c(/C=C3\C(=O)N(C)c4ccccc43)nc3ccccc3c2=O)cc1	Mdm2-MdmX inh 61 | Mdm2-MdmX conf inactive
C[C@@H]1CN([C@@H](C)CO)C(=O)c2cccc(NC(=O)Nc3ccc(C(F)(F)F)cc3)c2O[C@@H]1CN(C)C	none (no result: Shn3 inh set2, CSC inhib, Mdm2-MdmX inh, Beta cell apopt, Gli-Sufu block)
CO[C@H]1CN(C)C(=O)c2cc(NC(=O)C3CCC3)ccc2OC[C@@H](C)N(Cc2cccnc2)C[C@@H]1C	none (no result: Shn3 inh set2, CSC inhib, Mdm2-MdmX inh, Beta cell apopt, Gli-Sufu block)
CCOC(=O)C1=C(c2ccccc2)O/C(=C(/C#N)C(F)(F)F)S1	Mdm2-MdmX inh 101, Beta cell apopt 116 (no result: Shn3 inh set2, PAX8 reporter, Gli-Sufu block) | Mdm2-MdmX conf 99 | FLuc counter inactive
COc1ccc(NC(=O)/C(Cl)=C(/Cl)S(=O)Cc2ccccc2)cn1 (stereo not drawn)	Shn3 inh set2 97.3, Mdm2-MdmX inh 97.6, Beta cell apopt 103.7, Gli-Sufu block 65.7 (no result: PAX8 reporter, CSC inhib) | Mdm2-MdmX conf 98.8 | FLuc counter inactive
COc1ccc(C[C@H](N)C(=O)N[C@H]2[C@@H](O)[C@H](n3cnc4c(N(C)C)ncnc43)O[C@@H]2CO)cc1	PAX8 reporter 117.1, Mdm2-MdmX inh 96.5, Gli-Sufu block 89.8 (no result: Beta cell apopt) | Mdm2-MdmX conf 99.2 | FLuc counter 53.6
